# According to PubChem BioAssay (EPA / NIEHS):
# “And” between values parts separate entries of the source, which are not always exact repeats. Equal entries are not always repeated. Results filed as inconclusive are left out. The source made the active and inactive calls. How the source made its calls: active means hit-call score of the fitted dose curve at least 0.9, where 1 is the maximum; inconclusive means response in the unintended direction; inactive means score below 0.9.
# Experiments:
# [1] = biological target: human Vascular Endothelial Growth Factor Receptor 1 (VEGFR1), FLT1 (gene 2321) (UniProt P17948); experiment: NVS_ENZ_hVEGFR1: NovaScreen (NVS) Enzymatic Assay for human Vascular Endothelial Growth Factor Receptor 1 (VEGFR1) (AID 2283226)
# Outline: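 Kinase activity of recombinant human VEGFR1 was read by fluorescence after electrophoretic separation of product from substrate, 1 h post-dosing; initial duplicate single-point testing at 25 uM, followed by concentration-series follow-up, with DMSO as baseline.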
# [2] = biological target: rabbit Imidazoline 2 Central (I2C), CKB (gene 100009085) (UniProt P00567); experiment: NVS_ENZ_rabI2C: NovaScreen (NVS) Enzymatic Assay for rabbit Imidazoline 2 Central (I2C) (AID 2283228)
# Outline: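 Rabbit brain membranes, cell-free; readout by filter-based scintillation counting 1.5 hours after dosing, loss of signal vs DMSO. Initial duplicate test at 25 uM, then concentration-response with 50 uM top concentration.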
# [3] = biological target: rat Acetylcholinesterase (AChE), Ache (gene 83817) (UniProt P37136); experiment: NVS_ENZ_rAChE: NovaScreen (NVS) Enzymatic Assay for rat Acetylcholinesterase (AChE) (AID 2283233)
# Outline: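 Compounds first screened at 25 uM in duplicate, then those passing threshold tested in concentration series up to 50 uM, against AChE from rat brain membranes. Enzyme activity read by absorbance at 0.33 h; inhibition scored versus DMSO.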
# [4] = tested on: rat Monoamine Oxidase, MAO-A, Peripheral (MAOAP), gene 29253; experiment: NVS_ENZ_rMAOAP: NovaScreen (NVS) Enzymatic Assay for rat Monoamine Oxidase, MAO-A, Peripheral (MAOAP) (AID 2283237)
# Outline: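 Scintillation counting tracked MAO-A activity in a cell-free rat liver mitochondrial membrane prep, read 1.17 hours after compound addition. Single-point duplicate testing at 25 uM preceded concentration-response follow-up; activity was fitted relative to DMSO.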
# [5] = biological target: rat Monoamine Oxidase, MAO-B, Central (MAOBC), Maob (gene 25750) (UniProt P19643); experiment: NVS_ENZ_rMAOBC: NovaScreen (NVS) Enzymatic Assay for rat Monoamine Oxidase, MAO-B, Central (MAOBC) (AID 2283238)
# Outline: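 Here MAO-B activity in rat brain preparations is quantified radiometrically, counts taken at 1.17 hours. Concentration-response runs reach 50 uM, with plate controls, and values are fitted as loss of signal from the DMSO baseline.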
# [6] = biological target: rat Adenylate Cyclase, Forskolin Stimulated, Adcy5 (gene 64532) (UniProt Q04400); experiment: NVS_ENZ_rACFSKBinding: NovaScreen (NVS) Enzymatic Assay for rat Adenylate Cyclase, Forskolin Stimulated (AID 2283232)
# Outline: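 Chemicals were first tested at 25 uM in duplicate, then hits run as concentration series with top concentration 50 uM. Enzyme source was rat forebrain membranes; radiometric filter read-out after 1 h, referenced to DMSO.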
# [7] = biological target: human Protein Tyrosine Phosphatase Receptor Type C (PTPRC), PTPRC (gene 5788) (UniProt P08575); experiment: NVS_ENZ_hPTPRC: NovaScreen (NVS) Enzymatic Assay for human Protein Tyrosine Phosphatase Receptor Type C (PTPRC) (AID 2283212)
# Outline: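 Absorbance-based phosphatase activity of human PTPRC protein extracted from yeast was measured 1 h post-dosing. Compounds first tested at 25 uM in duplicate, then those passing threshold in singleton concentration series to 50 uM.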
# [8] = biological target: human Protein Tyrosine Phosphatase Non-receptor Type 6 (PTPN6), PTPN6 (gene 5777) (UniProt P29350); experiment: NVS_ENZ_hPTPN6: NovaScreen (NVS) Enzymatic Assay for human Protein Tyrosine Phosphatase Non-receptor Type 6 (PTPN6) (AID 2283210)
# Outline: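 Recombinant human PTPN6 from SF9 cells, enzyme activity followed by fluorescence after mobility-shift separation of substrate and product at 1.33 h. Chemicals first tested at a single 25 uM in duplicate, then confirmed across concentration series; loss of signal relative to DMSO.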
# [9] = biological target: human Tyrosine Protein Kinase Receptor Tie-2 (Tie2), TEK (gene 7010) (UniProt Q02763); experiment: NVS_ENZ_hTie2: NovaScreen (NVS) Enzymatic Assay for human Tyrosine Protein Kinase Receptor Tie-2 (Tie2) (AID 2283225)
# Outline: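 Substrate and product were separated by mobility shift and detected by fluorescence after a 1-hour reaction with recombinant Tie2. Chemicals passing a 25 uM single-point screen were titrated to a maximum of 50 uM. Results were normalized to DMSO baseline.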
# [10] = biological target: human Vascular Endothelial Growth Factor Receptor 2 (VEGFR2), KDR (gene 3791) (UniProt P35968); experiment: NVS_ENZ_hVEGFR2: NovaScreen (NVS) Enzymatic Assay for human Vascular Endothelial Growth Factor Receptor 2 (VEGFR2) (AID 2283230)
# Outline: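 Cell-free recombinant VEGFR2 kinase, fluorescent substrate with electrophoretic mobility-shift separation; read 1 h after dosing. Screened at 25 uM in duplicate, hits to concentration-response up to 50 uM; loss-of-signal versus DMSO.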
# [11] = biological target: human Protein Tyrosine Phosphatase Non-receptor Type 9 (PTPN9), PTPN9 (gene 5780) (UniProt P43378); experiment: NVS_ENZ_hPTPN9: NovaScreen (NVS) Enzymatic Assay for human Protein Tyrosine Phosphatase Non-receptor Type 9 (PTPN9) (AID 2283209)
# Outline: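 Sf9-expressed enzyme in a cell-free assay, fluorescence read 1.33 h after dosing with mobility-shift separation of substrate and product. Tested at 25 uM in duplicate, then up to 50 uM; signal loss versus DMSO.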
# [12] = biological target: human Protein Tyrosine Phosphatase Receptor Type M (PTPRM), PTPRM (gene 5797) (UniProt P28827); experiment: NVS_ENZ_hPTPRM: NovaScreen (NVS) Enzymatic Assay for human Protein Tyrosine Phosphatase Receptor Type M (PTPRM) (AID 2283215)
# Outline: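 Read-out is fluorescence after electrophoretic separation of substrate and product, taken 1.33 h post-dosing with recombinant enzyme. Compounds screened at 25 uM in duplicate, then concentration series for actives; activity as signal loss relative to DMSO.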
# [13] = biological target: human Sirtuin 2 (SIRT2), SIRT2 (gene 22933) (UniProt Q8IXJ6); experiment: NVS_ENZ_hSIRT2: NovaScreen (NVS) Enzymatic Assay for human Sirtuin 2 (SIRT2) (AID 2283217)
# Outline: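 Single-point duplicate screen at 25 uM, then concentration-response (max 50 uM) for chemicals passing threshold. Enzyme activity of recombinant human SIRT2 measured after 1 hr by fluorescence with mobility-shift separation of product; DMSO baseline.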
# [14] = biological target: human Sirtuin 1 (SIRT1), SIRT1 (gene 23411) (UniProt Q96EB6); experiment: NVS_ENZ_hSIRT1: NovaScreen (NVS) Enzymatic Assay for human Sirtuin 1 (SIRT1) (AID 2283219)
# Outline: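 Cell-free recombinant SIRT1 with a fluorescent substrate; substrate and product separated by electrophoretic mobility shift and read by fluorescence intensity, 1 h after dosing. Primary screen at 25 uM in duplicate; hits re-run in concentration-response up to 50 uM, relative to DMSO.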
# [15] = biological target: human Protein Tyrosine Phosphatase Receptor Type B (PTPRB), PTPRB (gene 5787) (UniProt P23467); experiment: NVS_ENZ_hPTPRB: NovaScreen (NVS) Enzymatic Assay for human Protein Tyrosine Phosphatase Receptor Type B (PTPRB) (AID 2283211)
# Outline: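 Recombinant human PTPRB with a fluorescent substrate, product separated by electrophoretic mobility shift; read 1 h after dosing. Primary screen in duplicate at 25 uM; actives then retested in concentration series; loss of signal versus DMSO.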
# [16] = biological target: sheep Cyclooxygenase-2 (Cox2), PTGS2 (gene 443460) (UniProt P79208); experiment: NVS_ENZ_oCOX2: NovaScreen (NVS) Enzymatic Assay for sheep Cyclooxygenase-2 (Cox2) (AID 2283231)
# Outline: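 Ovine placental enzyme, cell-free; chemical added, 0.66 h, absorbance (colorimetric). Screen 25 uM in duplicate; ≥threshold hits titrated, top 50 uM. Inhibition = signal loss vs DMSO.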
# [17] = biological target: Tyrosine-protein phosphatase non-receptor type 14 (Homo sapiens) (UniProt Q15678); experiment: NVS_ENZ_hPTPN14: NovaScreen (NVS) Enzymatic Assay for human Protein Tyrosine Phosphatase Non-receptor Type 14 (PTPN14) (AID 2283206)
# Outline: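 Fluorescent substrate turnover by recombinant human PTPN14 was measured 0.5 h after compound addition, with substrate and product separated by mobility shift. Single-point screening at 25 uM, then concentration-response up to 50 uM for chemicals meeting threshold (e.g., 30% inhibition).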
# [18] = biological target: human SRC Proto-Oncogene, Non-receptor Tyrosine Kinase (SRC), SRC (gene 6714) (UniProt P12931); experiment: NVS_ENZ_hSRC: NovaScreen (NVS) Enzymatic Assay for human SRC Proto-Oncogene, Non-receptor Tyrosine Kinase (SRC) (AID 2283223)
# Outline: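 Compounds passing 30% inhibition at 25 uM (duplicate) were titrated to a top concentration of 50 uM. Enzyme activity read by fluorescence with mobility-shift substrate/product separation after 1 h; DMSO baseline.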
# [19] = biological target: human Vascular Endothelial Growth Factor Receptor 3 (VEGFR3), FLT4 (gene 2324) (UniProt P35916); experiment: NVS_ENZ_hVEGFR3: NovaScreen (NVS) Enzymatic Assay for human Vascular Endothelial Growth Factor Receptor 3 (VEGFR3) (AID 2283229)
# Outline: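 Chemicals first run in duplicate at 25 uM, with actives re-tested in concentration series to a top of 50 uM. Recombinant VEGFR3 activity measured after 1 h via fluorescence with mobility-shift product separation; inhibition fitted relative to DMSO.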
# [20] = biological target: rat Catechol-O-Methyl Transferase (COMT), Comt (gene 24267) (UniProt P22734); experiment: NVS_ENZ_rCOMT: NovaScreen (NVS) Enzymatic Assay for rat Catechol-O-Methyl Transferase (COMT) (AID 2283235)
# Outline: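 Rat dorsal striatum extract served as COMT source; product quantified by HPLC/spectrophotometry, read at 0 h after dosing. Primary single-concentration screen at 25 uM, followed by concentration series to a 50 uM maximum.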
# Chain of sheep Cyclooxygenase-2 (Cox2), PTGS2 (gene 443460) (P79208 whole entry, looked up): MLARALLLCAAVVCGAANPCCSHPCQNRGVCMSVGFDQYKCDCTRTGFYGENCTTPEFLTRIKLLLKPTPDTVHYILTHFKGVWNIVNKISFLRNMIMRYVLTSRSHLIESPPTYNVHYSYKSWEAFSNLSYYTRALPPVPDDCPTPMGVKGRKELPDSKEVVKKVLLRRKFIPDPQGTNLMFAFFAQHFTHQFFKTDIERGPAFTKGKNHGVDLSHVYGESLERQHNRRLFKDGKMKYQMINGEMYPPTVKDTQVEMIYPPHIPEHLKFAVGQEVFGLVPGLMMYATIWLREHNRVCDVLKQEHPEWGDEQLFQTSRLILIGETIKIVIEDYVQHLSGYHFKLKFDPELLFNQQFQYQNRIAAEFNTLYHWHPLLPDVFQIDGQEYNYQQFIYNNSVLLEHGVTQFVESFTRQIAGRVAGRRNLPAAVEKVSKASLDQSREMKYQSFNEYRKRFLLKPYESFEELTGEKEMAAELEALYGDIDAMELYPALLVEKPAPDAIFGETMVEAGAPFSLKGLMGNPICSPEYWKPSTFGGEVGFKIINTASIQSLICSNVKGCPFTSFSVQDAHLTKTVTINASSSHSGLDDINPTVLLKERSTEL
# Chain of rat Monoamine Oxidase, MAO-B, Central (MAOBC), Maob (gene 25750) (P19643 whole entry, looked up): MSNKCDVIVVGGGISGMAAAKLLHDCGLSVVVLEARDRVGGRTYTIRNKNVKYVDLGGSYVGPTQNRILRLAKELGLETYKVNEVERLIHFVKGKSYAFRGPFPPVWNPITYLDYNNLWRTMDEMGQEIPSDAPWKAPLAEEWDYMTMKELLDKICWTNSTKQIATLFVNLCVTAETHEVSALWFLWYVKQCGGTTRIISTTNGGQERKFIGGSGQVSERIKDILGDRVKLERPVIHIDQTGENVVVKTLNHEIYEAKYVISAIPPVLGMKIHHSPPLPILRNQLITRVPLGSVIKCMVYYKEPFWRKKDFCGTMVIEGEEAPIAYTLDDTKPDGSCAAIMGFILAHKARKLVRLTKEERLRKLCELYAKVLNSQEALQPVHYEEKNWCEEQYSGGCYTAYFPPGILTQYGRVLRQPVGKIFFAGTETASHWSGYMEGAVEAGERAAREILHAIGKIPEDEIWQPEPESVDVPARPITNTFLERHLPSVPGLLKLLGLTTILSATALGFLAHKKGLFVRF
# Chain of rabbit Imidazoline 2 Central (I2C), CKB (gene 100009085) (P00567 whole entry, looked up): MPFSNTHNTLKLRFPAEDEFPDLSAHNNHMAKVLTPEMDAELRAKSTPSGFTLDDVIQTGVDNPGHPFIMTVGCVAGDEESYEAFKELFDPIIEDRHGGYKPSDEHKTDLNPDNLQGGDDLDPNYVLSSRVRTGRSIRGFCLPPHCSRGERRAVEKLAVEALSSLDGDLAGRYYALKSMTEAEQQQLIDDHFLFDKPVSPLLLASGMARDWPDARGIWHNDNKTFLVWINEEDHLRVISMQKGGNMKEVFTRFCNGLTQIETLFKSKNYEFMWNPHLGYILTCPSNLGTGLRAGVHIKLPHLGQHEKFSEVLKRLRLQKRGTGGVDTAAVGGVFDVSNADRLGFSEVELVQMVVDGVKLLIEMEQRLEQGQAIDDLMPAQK
# Chain of human Vascular Endothelial Growth Factor Receptor 1 (VEGFR1), FLT1 (gene 2321) (P17948 whole entry, looked up): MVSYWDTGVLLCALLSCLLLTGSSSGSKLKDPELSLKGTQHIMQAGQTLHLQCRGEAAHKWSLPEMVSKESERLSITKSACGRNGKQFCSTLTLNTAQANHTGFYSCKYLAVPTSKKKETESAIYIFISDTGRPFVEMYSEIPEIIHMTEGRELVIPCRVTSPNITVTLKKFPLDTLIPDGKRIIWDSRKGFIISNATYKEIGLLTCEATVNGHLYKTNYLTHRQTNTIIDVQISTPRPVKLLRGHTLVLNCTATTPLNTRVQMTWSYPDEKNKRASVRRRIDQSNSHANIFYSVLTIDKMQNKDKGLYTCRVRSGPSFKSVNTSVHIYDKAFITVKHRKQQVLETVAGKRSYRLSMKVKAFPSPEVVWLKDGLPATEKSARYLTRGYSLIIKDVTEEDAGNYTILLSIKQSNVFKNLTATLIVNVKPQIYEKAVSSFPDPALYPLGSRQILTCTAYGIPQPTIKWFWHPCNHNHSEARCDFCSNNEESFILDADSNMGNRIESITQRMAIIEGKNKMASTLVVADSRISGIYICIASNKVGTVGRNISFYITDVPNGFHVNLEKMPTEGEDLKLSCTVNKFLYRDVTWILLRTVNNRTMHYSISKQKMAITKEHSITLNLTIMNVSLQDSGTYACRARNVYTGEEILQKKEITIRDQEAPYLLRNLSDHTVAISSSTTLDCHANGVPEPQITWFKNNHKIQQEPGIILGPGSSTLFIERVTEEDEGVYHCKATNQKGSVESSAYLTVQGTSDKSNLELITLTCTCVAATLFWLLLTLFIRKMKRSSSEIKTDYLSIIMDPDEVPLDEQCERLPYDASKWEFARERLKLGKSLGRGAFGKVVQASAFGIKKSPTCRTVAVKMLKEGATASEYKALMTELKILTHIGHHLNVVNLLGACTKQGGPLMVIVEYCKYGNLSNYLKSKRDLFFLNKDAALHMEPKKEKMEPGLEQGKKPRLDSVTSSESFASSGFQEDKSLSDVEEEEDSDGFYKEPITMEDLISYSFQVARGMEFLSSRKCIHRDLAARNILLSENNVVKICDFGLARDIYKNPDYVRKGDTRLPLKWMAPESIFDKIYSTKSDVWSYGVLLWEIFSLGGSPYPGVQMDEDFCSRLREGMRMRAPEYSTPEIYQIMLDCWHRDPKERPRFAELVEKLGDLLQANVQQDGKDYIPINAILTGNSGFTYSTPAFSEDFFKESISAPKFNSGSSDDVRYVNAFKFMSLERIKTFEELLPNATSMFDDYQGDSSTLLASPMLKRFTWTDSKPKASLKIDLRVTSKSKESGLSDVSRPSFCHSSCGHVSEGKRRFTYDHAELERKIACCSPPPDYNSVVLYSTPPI
# Chain of human Vascular Endothelial Growth Factor Receptor 2 (VEGFR2), KDR (gene 3791) (P35968 whole entry, looked up): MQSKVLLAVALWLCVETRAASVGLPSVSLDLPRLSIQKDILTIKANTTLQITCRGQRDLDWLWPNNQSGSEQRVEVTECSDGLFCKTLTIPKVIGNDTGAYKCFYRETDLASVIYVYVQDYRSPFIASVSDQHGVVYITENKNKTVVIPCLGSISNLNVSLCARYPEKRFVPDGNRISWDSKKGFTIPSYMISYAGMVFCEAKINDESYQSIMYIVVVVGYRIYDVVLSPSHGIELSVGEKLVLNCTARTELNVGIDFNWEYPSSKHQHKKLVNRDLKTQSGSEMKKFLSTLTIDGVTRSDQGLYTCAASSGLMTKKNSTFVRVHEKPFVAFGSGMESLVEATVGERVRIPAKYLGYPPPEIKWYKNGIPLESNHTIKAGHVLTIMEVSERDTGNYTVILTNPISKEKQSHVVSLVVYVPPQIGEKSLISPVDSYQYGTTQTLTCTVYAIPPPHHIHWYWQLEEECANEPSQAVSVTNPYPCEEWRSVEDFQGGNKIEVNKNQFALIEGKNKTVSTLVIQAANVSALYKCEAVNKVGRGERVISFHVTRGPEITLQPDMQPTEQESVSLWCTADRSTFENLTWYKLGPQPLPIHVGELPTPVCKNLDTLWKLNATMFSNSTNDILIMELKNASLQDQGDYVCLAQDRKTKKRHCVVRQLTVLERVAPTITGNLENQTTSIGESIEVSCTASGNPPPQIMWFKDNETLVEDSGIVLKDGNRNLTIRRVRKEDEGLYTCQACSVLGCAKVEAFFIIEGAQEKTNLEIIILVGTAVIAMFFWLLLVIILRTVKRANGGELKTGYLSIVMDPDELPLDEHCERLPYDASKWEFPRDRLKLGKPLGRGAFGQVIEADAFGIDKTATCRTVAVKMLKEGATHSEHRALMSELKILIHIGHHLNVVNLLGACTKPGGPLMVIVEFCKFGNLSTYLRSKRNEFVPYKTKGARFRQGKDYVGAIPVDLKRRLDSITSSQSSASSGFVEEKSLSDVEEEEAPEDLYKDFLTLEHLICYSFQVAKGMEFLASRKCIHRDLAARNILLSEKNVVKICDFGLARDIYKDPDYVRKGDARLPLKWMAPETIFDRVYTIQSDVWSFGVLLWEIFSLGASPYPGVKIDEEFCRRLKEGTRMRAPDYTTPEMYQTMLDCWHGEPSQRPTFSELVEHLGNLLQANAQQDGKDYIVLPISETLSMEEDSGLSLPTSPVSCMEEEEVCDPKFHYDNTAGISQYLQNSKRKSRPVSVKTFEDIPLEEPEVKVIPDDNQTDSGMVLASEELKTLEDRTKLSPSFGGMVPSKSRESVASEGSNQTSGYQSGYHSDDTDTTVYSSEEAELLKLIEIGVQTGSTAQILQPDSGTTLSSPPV
# Chain of human Protein Tyrosine Phosphatase Non-receptor Type 6 (PTPN6), PTPN6 (gene 5777) (P29350 whole entry, looked up): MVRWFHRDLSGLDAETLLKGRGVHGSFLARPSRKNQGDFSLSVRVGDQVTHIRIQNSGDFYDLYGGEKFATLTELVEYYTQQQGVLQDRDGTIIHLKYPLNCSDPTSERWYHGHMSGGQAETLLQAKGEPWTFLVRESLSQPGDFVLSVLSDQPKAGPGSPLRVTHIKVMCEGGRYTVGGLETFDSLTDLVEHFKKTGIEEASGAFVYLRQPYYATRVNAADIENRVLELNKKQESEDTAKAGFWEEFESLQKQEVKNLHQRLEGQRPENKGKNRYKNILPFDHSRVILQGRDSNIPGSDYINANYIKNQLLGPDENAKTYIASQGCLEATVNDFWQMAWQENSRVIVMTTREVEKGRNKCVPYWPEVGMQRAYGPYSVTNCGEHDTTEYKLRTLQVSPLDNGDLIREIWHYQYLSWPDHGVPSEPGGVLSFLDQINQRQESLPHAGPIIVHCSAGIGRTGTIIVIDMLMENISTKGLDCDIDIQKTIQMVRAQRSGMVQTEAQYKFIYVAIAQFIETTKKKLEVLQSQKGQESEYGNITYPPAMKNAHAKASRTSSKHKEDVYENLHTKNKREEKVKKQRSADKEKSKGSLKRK
# Chain of rat Catechol-O-Methyl Transferase (COMT), Comt (gene 24267) (P22734 whole entry, looked up): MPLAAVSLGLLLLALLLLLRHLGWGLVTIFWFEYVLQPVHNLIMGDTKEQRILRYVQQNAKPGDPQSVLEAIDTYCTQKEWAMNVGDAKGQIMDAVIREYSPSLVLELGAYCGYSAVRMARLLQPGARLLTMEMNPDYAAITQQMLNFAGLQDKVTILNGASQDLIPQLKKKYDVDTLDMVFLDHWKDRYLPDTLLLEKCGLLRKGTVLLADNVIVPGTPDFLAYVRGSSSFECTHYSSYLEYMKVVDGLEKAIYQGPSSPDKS
smiles,measurement,setting,value
CCOP(=S)(OCC)Oc1ccc(S(C)=O)cc1 (centres undefined),outcome,[1],inactive
CCN1CCC2(CC1)COc1cc3c(cc12)N(C(=O)c1ccc(-c2ccc(-c4nnc(C)o4)cc2C)cc1)CC3,outcome,[2],inactive
same,AC50,[3],3.06 µM (active)
same,AC50,[4],23.4 µM (active)
same,outcome,[5],inactive
CCC(=O)C(CC(C)N(C)C)(c1ccccc1)c1ccccc1 (centres undefined),AC50,[2],3.37 µM (active)
same,AC50,[5],2.99 µM (active)
C=C(C)C(=O)[O][Sn]([CH2]CCC)([CH2]CCC)[CH2]CCC,outcome,[6],inactive
O=C(O)C(F)(F)C(F)(F)C(F)(F)C(F)(F)C(F)(F)C(F)(F)C(F)(F)C(F)(F)C(F)(F)C(F)(F)F,AC50,[7],11.9 µM (active)
O=C(O)C(Cl)(Cl)Cl,outcome,[8],inactive
same,outcome,[7],inactive
COP(=S)(OC)Oc1ccc(Sc2ccc(OP(=S)(OC)OC)cc2)cc1,outcome,[9],inactive
same,outcome,[10],inactive
CC(=O)[O][Hg][c]1ccccc1,AC50,[11],17 µM (active)
same,outcome,[12],inactive
same,AC50,[13],2.46 µM (active)
same,AC50,[14],6.16 µM (active)
same,outcome,[9],inactive
same,outcome,[1],inactive
same,outcome,[10],inactive
same,AC50,[6],26.8 µM (active)
same,AC50,[4],1.13 µM (active)
same,AC50,[5],25 µM (active)
O=c1[nH]c(=O)[nH]c(=O)[nH]1,outcome,[15],inactive
same,outcome,[16],inactive
O=C(Nc1ccc2[nH]ccc2c1)c1cc2cc(F)ccc2n1Cc1cccc(F)c1,outcome,[10],inactive
COc1cc2c(cc1OC)[C@@]13CCN4CC5=CCO[C@H]6CC(=O)N2[C@H]1[C@H]6[C@H]5C[C@H]43,AC50,[3],18.1 µM (active)
CC(C)(c1ccccc1)c1ccc(O)c(C(C)(C)c2ccccc2)c1,outcome,[10],inactive
CC(C)(C)c1cc(O)ccc1O,AC50,[16],6.85 µM (active)
CCC(C)(C)c1ccc(O)c(C(C)(C)CC)c1,outcome,[14],inactive
same,outcome,[10],inactive
ClC1(Cl)C2(Cl)C3(Cl)C4(Cl)C(Cl)(Cl)C5(Cl)C3(Cl)C1(Cl)C5(Cl)C24Cl (centres undefined),outcome,[17],inactive
same,outcome,[18],inactive
same,outcome,[16],inactive
Cn1sc(Cl)cc1=O,outcome,[8],inactive
COc1cc(OC)nc(NC(=O)NS(=O)(=O)c2ncccc2C(=O)N(C)C)n1,outcome,[16],inactive
COc1cc(-c2ccc(N)c(OC)c2)ccc1N,AC50,[11],40.1 µM (active)
same,AC50,[2],10.4 µM (active) and 18.1 µM (active)
Clc1ccc(C2(Cn3cncn3)CC(Br)CO2)c(Cl)c1 (centres undefined),outcome,[19],inactive
CC12CC1(C)C(=O)N(c1cc(Cl)cc(Cl)c1)C2=O (centres undefined),AC50,[16],3.77 µM (active)
same,outcome,[4],inactive
CCOP(=S)(OCC)Oc1nc(Cl)c(Cl)cc1Cl,outcome,[8],inactive
CC(C)(C)CC(C)(C)c1ccc(O)cc1,outcome,[11],inactive
same,outcome,[13],inactive
same,outcome,[10],inactive
same,outcome,[16],inactive
Oc1cccc2cccnc12,AC50,[20],1.53 µM (active)
same,outcome,[5],inactive
Nc1ncc([N+](=O)[O-])s1,AC50,[1],40.4 µM (active)
CCCCCCCCc1ccc(O)cc1,outcome,[10],inactive
CC(C)(OO)c1ccccc1,AC50,[16],6.28 µM (active)
COP(=S)(OC)Oc1cc(Cl)c(Cl)cc1Cl,outcome,[1],inactive
CCOP(=S)(OCC)SCSP(=S)(OCC)OCC,outcome,[8],inactive
O=C1C2(Cl)C3(Cl)C4(Cl)C(Cl)(Cl)C5(Cl)C3(Cl)C1(Cl)C5(Cl)C24Cl (centres undefined),outcome,[10],inactive
